Reference: PubChem BioAssay
Active and inactive are the calls of the source. Unless noted, no rule for the calls is given here.

Columns and labels:
[1] = compounds binding Alexa647 anti-His antibody – biochemical, small-molecule microarray, 635 nm fluorescence, artefact control for SMM control protein annotation, primary screen (AID 1128); details: higher = more signal;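 also: score merges feature fluorescence with signal-to-noise for each printed compound spot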
[2] = system: Human papillomavirus type 1a E7 protein (residues 1-88); assay: HPV1a E7 small-molecule binders, primary screen, biochemical, small-molecule microarray, residues 1-88, 635 nm (AID 1129); details: small-molecule microarray binding, fluorescence 635 nm; higher = more signal
[3] = molecular target: Focal adhesion kinase 1 (Homo sapiens) (UniProt Q05397); assay: PTK2 protein binding on printed compound slides – biochemical, small-molecule microarray, 635/667 nm fluorescence, BSA, DTT, primary screen (AID 1130); details: 635 nm fluorescence, higher = more signal;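 also: composite of spot emission at 667 nm and signal to noise over triplicate slides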
[4] = system: Fibrinogen (Alexa647-labelled); assay: Alexa647-fibrinogen binding to printed small molecules – biochemical, small-molecule microarray, 635/667 nm fluorescence, artefact control for SMM control-protein annotation, profiling panel (AID 1131); details: fibrinogen-A647 binding fluorescence, higher = more signal;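 also: z-score merges 667 nm fluorescence with per-spot signal-to-noise over triplicate slides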
[5] = molecular target: Follistatin (Homo sapiens) (UniProt P19883); assay: FST protein binding to printed compounds – biochemical, small-molecule microarray, 635/667 nm fluorescence, primary screen (AID 1132); details: 635 nm fluorescence, higher = more signal
[6] = molecular target: Fibroblast growth factor 2 (Homo sapiens) (UniProt P09038); assay: basic fibroblast growth factor binding to printed compounds – biochemical, small-molecule microarray, 635/667 nm fluorescence, primary screen (AID 1133); details: FGF2, fluorescence 635/667, higher = more signal
[7] = JC-1 mitochondrial potential readout, lung cancer cells – cell-based, A549, JC-1 fluorescence, basal, 24 h, 100 nL, profiling panel (AID 1138); details: higher = more signal;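 also: A549 lung adenocarcinoma cells under basal conditions with no added stimulus; test concentration not given here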
[8] = system: Lefty1; assay: Lefty1 protein binding to printed compounds – biochemical, small-molecule microarray, 635/667 nm fluorescence, primary screen (AID 1139); details: fluorescence 635/667, higher = more signal
[9] = system: wheat germ agglutinin (Triticum aestivum), Alexa647-labelled; assay: Alexa647-WGA lectin binding to printed small molecules – biochemical, small-molecule microarray, 635/667 nm fluorescence, artefact control for SMM control-protein annotation, profiling panel (AID 1140); details: WGA-A647 binding, 635 nm fluorescence, higher = more signal;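 also: score merges 667 nm feature emission with signal to noise over triplicate slides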
[10] = molecular target: Luciferin 4-monooxygenase (Photinus pyralis) (UniProt P08659); assay: inhibition of purified Photinus pyralis luciferase – biochemical, luminescence, purified enzyme, 2006 set, primary screen (AID 1141); details: purified firefly luciferase, SteadyGlo luminescence, 30 min; higher = more signal, called active from +8 up or from −8 down;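 also: cell-free assay with purified firefly luciferase at 100 ng per well in PBS; test concentration not given here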
[11] = system: Wnt5a (protein binding on small-molecule microarray); assay: small molecules binding Wnt5a protein – biophysical, small-molecule microarray, 635/667 nm fluorescence, primary screen (AID 1142); details: 635 nm fluorescence, higher = more signal;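 also: fluorescence read at 667 nm with signal to noise per printed feature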
[12] = ATP-based viability of Huh7 replicon cells – cell-based, CellTiter-Glo luminescence, basal, 48 h, cytotoxicity control for HCV replication inhibitor project, primary screen (AID 1143); details: higher = more signal, called active from +8 up or from −8 down;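 also: Huh7 hepatoma cells carrying a hepatitis C replication reporter with no stimulus; test concentration not given here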
[13] = Pseudomonas biofilm growth suppression – PAO1 strain, BacTiter-Glo luminescence, LB-PBS, primary screen (AID 1144); details: P. aeruginosa PAO1 biofilm, 12 h, higher = more signal
[14] = basal CRE-LacZ reporter activity in PC12 – cell-based, unstimulated, primary screen (AID 1145); details: no forskolin, luminescence, 4.5 h, higher = more signal, called active from +8 up or from −8 down
[15] = forskolin-driven CRE-LacZ activity in PC12 – cell-based, CRE-LacZ reporter, forskolin-stimulated, primary screen (AID 1146); details: luminescence, 4.5 h, higher = more signal, called active from +8 up or from −8 down;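 also: PC12 cells with 6xCRE LacZ reporter stimulated by forskolin 10 µM; beta-galactosidase reporter signal reflecting CREB driven transcription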
[16] = molecular target: Streptavidin (Streptomyces avidinii) (UniProt P22629); assay: compounds binding control protein streptavidin – biophysical, small-molecule microarray, 635/667 nm fluorescence, artefact control for SMM compound annotation, primary screen (AID 1147); details: higher = more signal;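 also: signal reflects streptavidin binding to arrayed compounds as a control protein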
[17] = probe aInhba binding on compound microarray – biochemical, small-molecule microarray, 635/667 nm fluorescence, primary screen (AID 1148); details: higher = more signal;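 also: score merges 667nm spot fluorescence with signal-to-noise for antibody binding to printed compounds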
[18] = molecular target: Torsin-1A (Homo sapiens) (UniProt O14656); assay: TOR1A wild-type binding on microarray – cell lysate, small-molecule microarray, lysate, 635/667 nm, primary screen (AID 1149); details: COS7 hTOR1A-WT lysate, 635 nm fluorescence, higher = more signal
[19] = molecular target: Torsin-1A (Homo sapiens) (UniProt O14656); assay: torsin A mutant lysate binding on microarrays – cell lysate, small-molecule microarray, COS7 lysate, 635/667 nm fluorescence, primary screen (AID 1150); details: COS7 hTOR1A mutant lysate, 635 nm fluorescence, higher = more signal;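 also: score pools 667 nm emission and signal to noise measuring lysate protein binding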
[20] = system: Sonic hedgehog protein (Shh); assay: Sonic hedgehog microarray binding compounds – biochemical, small-molecule microarray, 635/667 nm fluorescence, primary screen (AID 1151); details: 635 nm fluorescence, higher = more signal;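 also: Shh protein binding to compounds spotted on small-molecule microarray slides; score combines spot fluorescence intensity with signal-to-noise across triplicate slides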

Sequence of Focal adhesion kinase 1 (Homo sapiens) (Q05397 whole entry, looked up): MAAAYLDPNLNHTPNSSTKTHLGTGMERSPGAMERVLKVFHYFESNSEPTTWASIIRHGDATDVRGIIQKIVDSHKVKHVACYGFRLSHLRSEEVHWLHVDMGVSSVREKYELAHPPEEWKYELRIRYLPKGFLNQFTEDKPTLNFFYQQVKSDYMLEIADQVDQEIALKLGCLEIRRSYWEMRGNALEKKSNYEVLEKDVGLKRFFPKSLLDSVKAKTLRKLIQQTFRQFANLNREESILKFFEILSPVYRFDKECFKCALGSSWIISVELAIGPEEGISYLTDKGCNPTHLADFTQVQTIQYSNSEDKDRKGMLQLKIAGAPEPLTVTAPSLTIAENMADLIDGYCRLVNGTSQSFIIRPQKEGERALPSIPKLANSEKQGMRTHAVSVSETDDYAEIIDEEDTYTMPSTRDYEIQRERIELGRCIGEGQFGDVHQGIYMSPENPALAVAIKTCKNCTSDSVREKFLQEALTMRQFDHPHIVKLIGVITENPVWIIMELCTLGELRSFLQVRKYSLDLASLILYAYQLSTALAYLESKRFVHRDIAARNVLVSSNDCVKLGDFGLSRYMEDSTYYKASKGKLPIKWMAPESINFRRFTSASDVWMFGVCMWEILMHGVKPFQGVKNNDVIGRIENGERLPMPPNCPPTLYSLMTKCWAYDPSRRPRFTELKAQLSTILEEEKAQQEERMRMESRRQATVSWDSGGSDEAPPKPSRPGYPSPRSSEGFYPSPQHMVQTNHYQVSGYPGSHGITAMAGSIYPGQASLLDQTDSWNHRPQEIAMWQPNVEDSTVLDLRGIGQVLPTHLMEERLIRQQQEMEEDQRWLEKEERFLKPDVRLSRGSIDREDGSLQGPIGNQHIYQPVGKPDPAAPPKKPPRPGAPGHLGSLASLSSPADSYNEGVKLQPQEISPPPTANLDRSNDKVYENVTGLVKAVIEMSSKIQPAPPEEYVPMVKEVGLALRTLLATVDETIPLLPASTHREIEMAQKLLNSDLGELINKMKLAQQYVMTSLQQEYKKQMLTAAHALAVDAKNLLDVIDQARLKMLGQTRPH
Sequence of Streptavidin (Streptomyces avidinii) (P22629 whole entry, looked up): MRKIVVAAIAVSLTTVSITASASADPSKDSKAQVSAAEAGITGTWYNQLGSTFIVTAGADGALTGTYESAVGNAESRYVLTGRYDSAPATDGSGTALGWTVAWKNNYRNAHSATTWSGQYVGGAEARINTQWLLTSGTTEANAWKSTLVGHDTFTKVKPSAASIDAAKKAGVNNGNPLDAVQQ
Sequence of Fibroblast growth factor 2 (Homo sapiens) (P09038 whole entry, looked up): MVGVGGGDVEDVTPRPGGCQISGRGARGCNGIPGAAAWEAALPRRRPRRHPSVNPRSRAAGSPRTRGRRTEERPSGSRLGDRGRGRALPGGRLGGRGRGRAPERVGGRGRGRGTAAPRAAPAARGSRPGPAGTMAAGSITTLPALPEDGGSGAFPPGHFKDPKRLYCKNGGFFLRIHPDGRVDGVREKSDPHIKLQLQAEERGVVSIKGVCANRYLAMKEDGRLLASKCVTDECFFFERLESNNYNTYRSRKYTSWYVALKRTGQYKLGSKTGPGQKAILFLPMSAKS
Sequence of Follistatin (Homo sapiens) (P19883 whole entry, looked up): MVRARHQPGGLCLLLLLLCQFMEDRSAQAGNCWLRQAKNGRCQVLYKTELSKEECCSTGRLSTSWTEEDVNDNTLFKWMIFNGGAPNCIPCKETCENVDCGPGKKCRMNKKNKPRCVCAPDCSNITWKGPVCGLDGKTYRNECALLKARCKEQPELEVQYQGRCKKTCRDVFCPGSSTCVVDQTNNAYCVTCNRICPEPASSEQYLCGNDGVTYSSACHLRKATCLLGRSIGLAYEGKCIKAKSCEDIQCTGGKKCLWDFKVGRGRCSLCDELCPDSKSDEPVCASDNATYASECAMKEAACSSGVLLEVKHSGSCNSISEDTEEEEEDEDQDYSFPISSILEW
Sequence of Luciferin 4-monooxygenase (Photinus pyralis) (P08659 whole entry, looked up): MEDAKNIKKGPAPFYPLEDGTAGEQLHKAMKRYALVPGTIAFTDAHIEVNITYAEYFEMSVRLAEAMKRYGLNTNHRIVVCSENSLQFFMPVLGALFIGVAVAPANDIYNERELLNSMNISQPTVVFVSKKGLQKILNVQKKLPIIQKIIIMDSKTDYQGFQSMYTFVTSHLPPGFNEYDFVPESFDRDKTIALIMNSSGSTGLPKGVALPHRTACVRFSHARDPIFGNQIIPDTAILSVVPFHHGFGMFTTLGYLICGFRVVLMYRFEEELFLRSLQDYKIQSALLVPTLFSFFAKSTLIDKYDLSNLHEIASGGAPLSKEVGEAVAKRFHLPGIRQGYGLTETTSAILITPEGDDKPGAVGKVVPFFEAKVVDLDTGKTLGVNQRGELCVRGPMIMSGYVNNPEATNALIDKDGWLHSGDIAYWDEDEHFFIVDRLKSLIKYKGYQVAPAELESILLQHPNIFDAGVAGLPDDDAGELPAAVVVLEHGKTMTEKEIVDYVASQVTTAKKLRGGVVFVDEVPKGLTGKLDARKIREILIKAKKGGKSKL
Sequence of Torsin-1A (Homo sapiens) (O14656 whole entry, looked up): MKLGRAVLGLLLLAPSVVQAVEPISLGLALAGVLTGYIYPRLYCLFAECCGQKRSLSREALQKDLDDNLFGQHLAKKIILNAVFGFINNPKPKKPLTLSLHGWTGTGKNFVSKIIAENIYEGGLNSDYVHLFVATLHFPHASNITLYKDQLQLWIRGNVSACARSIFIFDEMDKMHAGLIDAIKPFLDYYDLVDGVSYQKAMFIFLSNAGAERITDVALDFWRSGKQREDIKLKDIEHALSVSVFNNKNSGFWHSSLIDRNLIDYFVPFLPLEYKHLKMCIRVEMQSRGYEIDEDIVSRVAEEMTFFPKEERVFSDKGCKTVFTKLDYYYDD

SMILES	composite z-score [1]	composite z-score [2]	composite z-score [3]	composite z-score [4]	composite z-score [5]	composite z-score [6]	z-score [7]	composite z-score [8]	composite z-score [9]	z-score [10]	composite z-score [11]	z-score [12]	z-score [13]	z-score [14]	z-score [15]	composite z-score [16]	composite z-score [17]	composite z-score [18]	composite z-score [19]	composite z-score [20]
COc1cc(CO)cc(I)c1O[C@H]1C=C(C(=O)NCCO)C[C@@H](N(CC2CCCCC2)C(=O)c2ccc(C(F)(F)F)cc2)[C@@H]1O	0.0463	0.621	0.0469	0.367	0.578	0.12	0.53	0.784	0.193	-0.795 (inactive)	-0.0143	-0.494 (inactive)	-0.312 (inactive)	2.57 (inactive)	-1.22 (inactive)	-0.0411	-0.0403	0.0494	0.0547	1.23
COC(=O)[C@@]1(Cc2ccc(OC)cc2)[C@H]2c3cc(C(=O)N(C)C)n(Cc4nc5ccccc5[nH]4)c3C[C@H]2CN1C(=O)c1ccccc1	1.39	1.26	1.34	0.991	0.907	-0.295	1.95	-0.117	1.35	2.41 (inactive)	0.38	-3.83 (inactive)	0.179 (inactive)	-0.375 (inactive)	-0.139 (inactive)	1.12	0.698	0.314	0.432	-0.388
CCC[C@@H]1C[C@@]1(CCC)[C@@H](NP(=O)(c1ccccc1)c1ccccc1)c1ccc(Cl)cc1	-0.649	-0.472	-0.371	-0.428	-0.216	-0.475	-1.22	-0.413	-0.619	1.71 (inactive)	-0.298	-1.4 (inactive)	0.22 (inactive)	0.0007 (inactive)	-0.113 (inactive)	-0.749	-0.232	-0.753	-0.731	-0.447
